# Results filed as inconclusive are left out. Unmarked numbers belong to inactive results. Calls come from the whole dose curve; as a rule, active = well fitted inhibition curve with a large enough effect in the signal ratio in the repeat runs (not every such curve was filed as active); inconclusive = weak or mixed curves, or effect the other way; inactive = no such curve, though single readings can be large or run the other way; the % refers to the signal ratio. Where a SMILES comes first, the peptide text is derived from it. [ ]: non-standard residue; d: D form. pGlu = O=C1CC[C@@H](C(=O)O)N1
# Target: Estrogen receptor beta (Homo sapiens) (UniProt Q92731)
# Sequence (Q92731 whole entry, looked up): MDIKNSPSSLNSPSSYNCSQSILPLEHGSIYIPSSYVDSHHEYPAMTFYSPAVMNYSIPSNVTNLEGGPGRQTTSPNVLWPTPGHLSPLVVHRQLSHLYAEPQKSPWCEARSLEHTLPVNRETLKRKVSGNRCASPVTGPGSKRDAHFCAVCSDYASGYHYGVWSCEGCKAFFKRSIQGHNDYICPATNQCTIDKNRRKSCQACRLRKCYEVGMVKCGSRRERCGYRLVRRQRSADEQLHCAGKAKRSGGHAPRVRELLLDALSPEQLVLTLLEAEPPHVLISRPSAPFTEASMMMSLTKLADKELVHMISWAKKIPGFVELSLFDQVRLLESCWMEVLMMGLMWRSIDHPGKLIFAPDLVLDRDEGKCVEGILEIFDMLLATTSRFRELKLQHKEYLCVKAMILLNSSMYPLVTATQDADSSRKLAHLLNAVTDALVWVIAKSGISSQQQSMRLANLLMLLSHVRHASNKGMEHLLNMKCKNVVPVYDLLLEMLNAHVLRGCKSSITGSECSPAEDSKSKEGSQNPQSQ
# Assay: qHTS assay to identify small molecule antagonists of the estrogen receptor beta (ER-beta) signaling pathway (AID 1259378)
# Settings: ER-beta-UAS-bla HEK293T, beta-lactamase FRET ratio, 16 h; series mostly up to 92.4 µM; activity, negative = inhibition: at the top concentration
# Text: National Center for Advancing Translational Sciences [NCATS]
# NIH Chemical Genomics Center [NCGC]
# U.S. Environmental Protection Agency [EPA]
# National Institutes of Environmental Health Sciences [NIEHS]
# National Toxicology Program [NTP]
# U.S. Food and Drug Administration [FDA]
# Estrogen receptor (ER), a nuclear hormone receptor, plays an important role in development, metabolic homeostasis and reproduction. Two subtypes of ER, ER-alpha and ER-beta, have similar expression patterns with some uniqueness in both types. Endocrine disrupting chemicals (EDCs) and their interactions with steroid hormone receptors like ER causes disruption of normal endocrine function. To identify the compounds that inhibit ER signaling, an ER-beta-UAS-bla GripTite cell line (Life Technologies, Madison, WI, USA) containing a beta-lactamase reporter gene under the control of an UAS response element was used to screen Tox21 10K compound library.
# Tox21 Assay Protocol Summary:
# ER-beta-UAS-bla HEK293T cells were dispensed at 2,000 cells/4 uL of assay medium containing 2% charcoal stripped FBS per well into black wall/clear-bottom 1536-well plates using a Multidrop Combi (ThermoFisher Scientific, Waltham, MA) dispenser. After the assay plates were incubated at a 37C and 5% CO2 for 6 hr, 23 nL of compounds dissolved in DMSO, positive controls or DMSO only was transferred to the assay plate by a Pintool station (Kalypsys, San Diego, CA), followed by addition of 1 uL (1nM as final concentration) of 17-beta-estradiol (E2) in assay medium using a BioRAPTR FRD (Flying Reagent Dispenser, Aurora Discovery, San Diego, CA). The plates were incubated at 37C and 5% CO2 for 16 hr. Then 1 uL of LiveBLAzerTM B/G FRET substrate was added using a Flying Reagent Dispenser, the plates were incubated at room temperature for 2 hours, and fluorescence intensity was measured by an Envision plate reader (PerkinElmer, Shelton, CT).
# % is set by controls: 0 for no effect and ±100 for the full control effect.
row,Compound,"activity, negative = inhibition"
1,c1ccc2sc(SN3CCOCC3)nc2c1,1.23% [at 42.5 µM]
2,CC(COc1ccccc1)NN (stereo not given),-2.01% [at 42.5 µM]
3,CCCc1ncc(C[n+]2ccccc2C)c(N)n1,4.79% [at 42.5 µM]
4,Cc1ncc([C@@H](CCCCCCc2ccc3c(n2)NCCC3)CC(=O)O)cn1,3.54%
5,CC(C)(N)C#N,-19.4%
6,CN(C)CCCN(C)CCCN(C)C,11%
7,CCC(C(=O)NC(=O)NC(C)=O)c1ccccc1 (stereo not given),5.55% [at 42.5 µM]
8,NS(=O)(=O)Cc1noc2ccccc12,2.61% [at 42.5 µM]
9,CCOC(=O)CCC(=O)OCC,2.95%
10,COCCOCC(OC)OC,19.9% [at 42.5 µM]
11,CCOC(=O)COc1cc(-n2ncc(C(F)(F)F)c(C)c2=O)c(F)cc1Cl,3.39%
12,COCCOC[C@H](CC1(C(=O)NC2CCC(C(=O)O)CC2)CCCC1)C(=O)Oc1ccc2c(c1)CCC2 (stereo not given in full),-1.59%
13,CC(C)c1ccc2ncccc2c1,0.115%
14,CC(C)(CCC(=O)O)C(=O)O,2.35%
15,CCCCOCCOC(=O)CCCCCCCCC(=O)OCCOCCCC,2.63%
16,CC[N+](CC)(CC)CCOc1cccc(OCC[N+](CC)(CC)CC)c1OCC[N+](CC)(CC)CC,14.8% [at 42.5 µM]
17,Cc1nc(C2CCCCC2)c(-c2ccc(S(N)(=O)=O)c(F)c2)o1,-23.9% [at 42.5 µM]
18,CNC(=O)Nc1ccc(Cl)c(Cl)c1,2.68%
19,CC(CC=O)CC(C)(C)C (stereo not given),4.68%
20,O=[N+]([O-])c1ccc(/C=N\O)o1,-2.07% [at 42.5 µM]

row,Compound,"activity, negative = inhibition"
1,O=C1CCCCCCCCCCCCCCO1,-6.26%
2,CCOC(=O)c1ccccc1,7.16%
3,CC(CO)(CO)[N+](=O)[O-],-0.773%
4,COC(=O)Nc1ccc(Cl)c(Cl)c1,2.09%
5,CCNC(=O)[C@@H]1CCCN1C(=O)[C@H](CCCN=C(N)N)NC(=O)[C@H](CC(C)C)NC(=O)CNC(=O)[C@H](Cc1ccc(O)cc1)NC(=O)[C@H](CO)NC(=O)[C@H](Cc1c[nH]c2ccccc12)NC(=O)[C@H](Cc1cnc[nH]1)NC(=O)[C@@H]1CCC(=O)N1 ([pGlu]HWSYGLRP-NHEt),3.26% [at 42.5 µM]
6,CC(=O)O[C@@]12CO[C@@H]1C[C@H](O)[C@@]1(C)C(=O)[C@H](O)C3=C(C)[C@@H](OC(=O)[C@H](O)[C@@H](NC(=O)OC(C)(C)C)c4ccccc4)C[C@@](O)([C@@H](OC(=O)c4ccccc4)[C@H]21)C3(C)C,5.76% [at 42.5 µM]
7,CCCCCCCCCCOc1cc2c(=O)c(C(=O)OCC)c[nH]c2cc1OCC,11.6% [at 8.39 µM]
8,CCCCCCC1CCC(=O)O1 (stereo not given),4.56%
9,O=C(CO)[C@@H](O)[C@H](O)[C@H](O)CO,4.13%
10,OCCCCCO,-13.9%
11,C=C(C)C(=O)OCCOCCOCCOCCOC(=O)C(=C)C,14.9%
12,CC(=O)Nc1ccc(OCC(O)CNC(C)C)cc1 (stereo not given),1.1% [at 42.5 µM]
13,C[N+](C)(CCOc1ccccc1)Cc1cccs1,14.5% [at 42.5 µM]
14,[O-][n+]1cccc(CO)c1,-1.58% [at 42.5 µM]
15,Cc1ccc(-c2ccccc2C#N)cc1,15.4% [at 42.5 µM]
16,CCC(C)(CN(C)C)OC(=O)c1ccccc1 (stereo not given),11.7% [at 42.5 µM]
17,CCOC(=O)COC(=O)c1ccccc1C(=O)OCC,11.7%
18,C=COCC1CCC(COC=C)CC1 (stereo not given),0.946%
19,CN(C)CCCCCCN(C)C,1.9%
20,CCCCc1nc(Cl)c(CO)n1Cc1ccc(-c2ccccc2-c2nn[nH]n2)cc1,0.231% [at 42.5 µM]

# Reference: PubChem BioAssay (Tox21)
